Columns and labels:
Assay in all cases: DAPPL (digital affinity profiling via proximity ligation, sequencing); 10 mM Tris-HCl pH 7.5, 50 mM NaCl, 1 mM DTT, 4% glycerol, room temperature, 30 min; GST-TFs on glutathione beads, 16-mer random dsDNA library, 0.1% formaldehyde crosslink after washing; high values mean tight binding
FEV = molecular target: T1, FEV (Homo sapiens, UniProt Q99581 1-238); settings: protein: recombinant; tags: N-terminal GST; dsDNA, one strand shown
T1 sequence: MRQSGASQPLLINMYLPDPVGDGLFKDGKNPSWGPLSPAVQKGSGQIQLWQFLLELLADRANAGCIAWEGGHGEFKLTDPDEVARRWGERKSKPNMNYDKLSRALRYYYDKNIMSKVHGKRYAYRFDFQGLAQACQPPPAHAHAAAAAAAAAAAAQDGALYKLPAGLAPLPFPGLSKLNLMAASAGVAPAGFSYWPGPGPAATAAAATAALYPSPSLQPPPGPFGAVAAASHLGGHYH
Method in brief: (§1)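 Pools of DNA-barcoded human transcription factors, expressed in yeast as GST fusions on glutathione beads and combined with a tag-only sample, were incubated with 200 nmole of a 16-mer random double-stranded DNA library. Incubation took 30 min at room temperature in Tris/NaCl/DTT/glycerol buffer and was followed by washing, 0.1% formaldehyde crosslinking, proximity ligation (BsaI/T4 ligase, 1 h, 37 °C), PCR amplification and sequencing on an Illumina NextSeq500. Binding signal is the ratio of a hexamer's read frequency for a factor to its frequency for the tag-only sample.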

ETV5 = ETV5 (Homo sapiens, UniProt P41161 1-510); settings: protein: recombinant; tags: N-terminal GST; dsDNA, one strand shown
Sequence of ETV5 (P41161 whole entry): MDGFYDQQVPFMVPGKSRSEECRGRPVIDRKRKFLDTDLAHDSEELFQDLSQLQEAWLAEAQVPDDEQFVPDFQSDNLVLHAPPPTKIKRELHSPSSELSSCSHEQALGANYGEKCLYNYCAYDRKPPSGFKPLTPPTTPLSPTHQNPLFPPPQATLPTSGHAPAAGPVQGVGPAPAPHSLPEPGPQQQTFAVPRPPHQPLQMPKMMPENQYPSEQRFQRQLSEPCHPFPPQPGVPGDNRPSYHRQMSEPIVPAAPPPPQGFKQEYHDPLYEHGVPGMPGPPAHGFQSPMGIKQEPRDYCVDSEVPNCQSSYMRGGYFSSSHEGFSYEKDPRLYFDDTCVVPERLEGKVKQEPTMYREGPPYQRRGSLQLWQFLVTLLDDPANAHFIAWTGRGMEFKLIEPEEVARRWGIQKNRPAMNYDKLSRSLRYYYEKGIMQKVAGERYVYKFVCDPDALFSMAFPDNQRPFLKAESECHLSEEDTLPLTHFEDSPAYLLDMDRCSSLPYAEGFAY
Method in brief: as §1

HSF1 = HSF1 (Homo sapiens, UniProt Q00613 1-529); settings: protein: recombinant; tags: N-terminal GST; chain copies: 3; dsDNA, one strand shown
Sequence of HSF1 (Q00613 whole entry): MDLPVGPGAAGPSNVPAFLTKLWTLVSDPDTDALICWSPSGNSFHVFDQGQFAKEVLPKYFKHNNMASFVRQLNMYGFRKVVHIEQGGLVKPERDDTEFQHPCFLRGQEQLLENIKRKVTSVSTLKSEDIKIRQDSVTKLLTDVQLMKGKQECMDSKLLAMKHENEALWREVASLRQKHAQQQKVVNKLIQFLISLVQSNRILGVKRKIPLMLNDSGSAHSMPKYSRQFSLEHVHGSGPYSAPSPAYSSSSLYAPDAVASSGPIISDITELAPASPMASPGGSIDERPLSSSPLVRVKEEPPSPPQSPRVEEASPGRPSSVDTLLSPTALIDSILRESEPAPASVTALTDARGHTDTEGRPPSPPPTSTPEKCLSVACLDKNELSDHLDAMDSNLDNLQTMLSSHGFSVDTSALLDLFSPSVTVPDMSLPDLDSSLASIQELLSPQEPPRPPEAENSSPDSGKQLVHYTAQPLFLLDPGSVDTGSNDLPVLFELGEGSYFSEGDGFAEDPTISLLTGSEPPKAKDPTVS
Method in brief: as §1

SPIC = molecular target: T2, SPIC (Homo sapiens, UniProt Q8N5J4 1-248); settings: protein: recombinant; tags: N-terminal GST; dsDNA, one strand shown
T2 sequence: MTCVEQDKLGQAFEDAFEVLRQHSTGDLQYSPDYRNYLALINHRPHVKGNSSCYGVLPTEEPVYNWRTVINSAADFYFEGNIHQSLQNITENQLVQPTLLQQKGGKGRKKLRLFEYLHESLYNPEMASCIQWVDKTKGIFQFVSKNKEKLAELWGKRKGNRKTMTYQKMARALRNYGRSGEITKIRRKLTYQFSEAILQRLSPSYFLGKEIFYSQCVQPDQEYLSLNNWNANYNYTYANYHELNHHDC
Method in brief: as §1

ELF4 = ELF4 (Homo sapiens, UniProt Q99607 1-663); settings: protein: recombinant; tags: N-terminal GST; dsDNA, one strand shown
Sequence of ELF4 (Q99607 whole entry): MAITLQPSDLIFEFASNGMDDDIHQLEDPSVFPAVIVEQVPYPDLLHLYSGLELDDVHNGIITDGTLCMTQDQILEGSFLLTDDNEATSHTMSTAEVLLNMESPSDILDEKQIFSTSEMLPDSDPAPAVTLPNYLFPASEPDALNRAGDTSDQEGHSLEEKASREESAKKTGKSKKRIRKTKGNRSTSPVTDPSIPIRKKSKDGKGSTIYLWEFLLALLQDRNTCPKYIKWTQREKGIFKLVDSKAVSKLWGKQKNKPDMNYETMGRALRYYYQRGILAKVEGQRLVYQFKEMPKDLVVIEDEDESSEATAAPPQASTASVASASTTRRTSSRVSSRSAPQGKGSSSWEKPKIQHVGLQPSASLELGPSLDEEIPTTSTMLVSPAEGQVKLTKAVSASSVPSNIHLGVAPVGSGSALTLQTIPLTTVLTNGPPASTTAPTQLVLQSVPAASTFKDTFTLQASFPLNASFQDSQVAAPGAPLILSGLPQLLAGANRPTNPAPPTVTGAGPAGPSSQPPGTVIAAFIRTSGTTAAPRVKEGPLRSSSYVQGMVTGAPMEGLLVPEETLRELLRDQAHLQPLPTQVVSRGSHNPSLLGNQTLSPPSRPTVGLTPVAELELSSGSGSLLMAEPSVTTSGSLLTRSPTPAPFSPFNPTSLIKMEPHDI
Method in brief: as §1

ELK4 = molecular target: T3, ELK4 (Homo sapiens, UniProt P28324-2 1-405); settings: protein: recombinant; tags: N-terminal GST; dsDNA, one strand shown
T3 sequence: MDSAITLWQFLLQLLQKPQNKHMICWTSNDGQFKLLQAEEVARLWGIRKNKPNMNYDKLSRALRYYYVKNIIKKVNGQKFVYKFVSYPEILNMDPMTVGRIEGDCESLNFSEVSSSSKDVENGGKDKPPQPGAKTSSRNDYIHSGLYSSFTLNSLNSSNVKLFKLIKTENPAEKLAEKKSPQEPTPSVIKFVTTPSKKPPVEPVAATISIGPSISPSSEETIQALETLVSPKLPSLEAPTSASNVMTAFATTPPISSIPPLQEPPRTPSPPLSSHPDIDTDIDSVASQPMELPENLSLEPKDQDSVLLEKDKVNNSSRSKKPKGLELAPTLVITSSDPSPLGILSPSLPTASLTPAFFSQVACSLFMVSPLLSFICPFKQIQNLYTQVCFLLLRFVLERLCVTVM
Method in brief: as §1

ETV2 = molecular target: T4, ETV2 (Homo sapiens, UniProt O00321 1-342); settings: protein: recombinant; tags: N-terminal GST; dsDNA, one strand shown
T4 sequence: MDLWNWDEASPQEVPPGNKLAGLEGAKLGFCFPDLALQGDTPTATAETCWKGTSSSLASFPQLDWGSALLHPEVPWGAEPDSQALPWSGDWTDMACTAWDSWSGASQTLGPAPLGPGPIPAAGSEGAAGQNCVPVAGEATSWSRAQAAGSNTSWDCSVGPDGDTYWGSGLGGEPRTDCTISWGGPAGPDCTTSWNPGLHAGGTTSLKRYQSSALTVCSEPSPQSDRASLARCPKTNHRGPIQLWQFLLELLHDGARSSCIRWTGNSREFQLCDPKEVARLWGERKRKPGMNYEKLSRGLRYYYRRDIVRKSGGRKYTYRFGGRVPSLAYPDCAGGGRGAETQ
Method in brief: as §1

ELF3 = molecular target: T5, ELF3 (Homo sapiens, UniProt P78545 1-371); settings: protein: recombinant; tags: N-terminal GST; dsDNA, one strand shown
T5 sequence: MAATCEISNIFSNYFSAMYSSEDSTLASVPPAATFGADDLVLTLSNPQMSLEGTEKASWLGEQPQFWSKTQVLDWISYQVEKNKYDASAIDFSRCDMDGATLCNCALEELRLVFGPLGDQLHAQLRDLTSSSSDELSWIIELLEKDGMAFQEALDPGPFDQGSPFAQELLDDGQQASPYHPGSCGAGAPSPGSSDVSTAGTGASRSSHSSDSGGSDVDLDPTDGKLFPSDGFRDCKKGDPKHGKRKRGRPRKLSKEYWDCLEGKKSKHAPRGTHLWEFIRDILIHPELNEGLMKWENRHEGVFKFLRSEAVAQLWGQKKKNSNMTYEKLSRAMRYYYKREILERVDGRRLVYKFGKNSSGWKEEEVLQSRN
Method in brief: as §1

CRX = CRX (Homo sapiens, UniProt O43186 1-299); settings: protein: recombinant; tags: N-terminal GST; dsDNA, one strand shown
Sequence of CRX (O43186 whole entry): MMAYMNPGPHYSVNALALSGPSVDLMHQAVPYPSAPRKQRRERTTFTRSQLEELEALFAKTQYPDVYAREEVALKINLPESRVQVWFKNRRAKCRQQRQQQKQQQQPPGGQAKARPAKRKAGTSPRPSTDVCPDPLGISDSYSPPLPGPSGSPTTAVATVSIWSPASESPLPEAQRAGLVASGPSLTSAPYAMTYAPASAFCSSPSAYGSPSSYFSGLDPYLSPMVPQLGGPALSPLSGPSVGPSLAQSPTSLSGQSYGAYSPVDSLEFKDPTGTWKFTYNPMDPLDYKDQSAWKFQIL
Method in brief: as §1

ETV1 = ETV1 (Homo sapiens, UniProt P50549 1-477); settings: protein: recombinant; tags: N-terminal GST; dsDNA, one strand shown
Sequence of ETV1 (P50549 whole entry): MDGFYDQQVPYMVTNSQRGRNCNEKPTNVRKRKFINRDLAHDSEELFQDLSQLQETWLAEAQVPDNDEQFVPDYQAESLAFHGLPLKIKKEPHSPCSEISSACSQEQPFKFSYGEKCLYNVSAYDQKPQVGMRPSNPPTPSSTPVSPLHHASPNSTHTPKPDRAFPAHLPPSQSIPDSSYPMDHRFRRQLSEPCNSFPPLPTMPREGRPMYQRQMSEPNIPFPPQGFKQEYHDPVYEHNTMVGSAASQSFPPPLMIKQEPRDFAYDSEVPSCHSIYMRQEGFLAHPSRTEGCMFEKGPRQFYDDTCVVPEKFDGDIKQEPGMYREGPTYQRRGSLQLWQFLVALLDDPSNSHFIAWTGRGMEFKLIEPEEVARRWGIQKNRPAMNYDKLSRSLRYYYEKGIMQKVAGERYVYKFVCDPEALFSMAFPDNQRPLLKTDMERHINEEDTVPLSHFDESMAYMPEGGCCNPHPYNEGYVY
Method in brief: as §1

ERF = molecular target: T6, ERF (Homo sapiens, UniProt P50548 1-548); settings: protein: recombinant; tags: N-terminal GST; dsDNA, one strand shown
T6 sequence: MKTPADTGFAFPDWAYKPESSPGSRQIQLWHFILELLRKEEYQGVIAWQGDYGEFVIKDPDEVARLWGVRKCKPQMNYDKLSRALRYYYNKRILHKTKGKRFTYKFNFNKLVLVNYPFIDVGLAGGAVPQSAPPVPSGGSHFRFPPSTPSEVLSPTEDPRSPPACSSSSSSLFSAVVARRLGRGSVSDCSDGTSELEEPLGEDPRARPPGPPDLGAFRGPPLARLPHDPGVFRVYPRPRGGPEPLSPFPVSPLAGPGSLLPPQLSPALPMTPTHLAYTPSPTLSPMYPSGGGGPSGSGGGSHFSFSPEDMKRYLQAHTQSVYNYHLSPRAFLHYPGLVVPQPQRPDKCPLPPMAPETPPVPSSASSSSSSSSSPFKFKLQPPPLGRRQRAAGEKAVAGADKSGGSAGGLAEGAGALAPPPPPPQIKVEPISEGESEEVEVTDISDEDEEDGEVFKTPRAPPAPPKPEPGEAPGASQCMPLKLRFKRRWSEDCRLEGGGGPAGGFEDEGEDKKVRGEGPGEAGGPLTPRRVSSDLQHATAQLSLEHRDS
Method in brief: as §1

ETV3L = molecular target: T7, ETV3L (Homo sapiens, UniProt Q6ZN32 1-361); settings: protein: recombinant; tags: N-terminal GST; dsDNA, one strand shown
T7 sequence: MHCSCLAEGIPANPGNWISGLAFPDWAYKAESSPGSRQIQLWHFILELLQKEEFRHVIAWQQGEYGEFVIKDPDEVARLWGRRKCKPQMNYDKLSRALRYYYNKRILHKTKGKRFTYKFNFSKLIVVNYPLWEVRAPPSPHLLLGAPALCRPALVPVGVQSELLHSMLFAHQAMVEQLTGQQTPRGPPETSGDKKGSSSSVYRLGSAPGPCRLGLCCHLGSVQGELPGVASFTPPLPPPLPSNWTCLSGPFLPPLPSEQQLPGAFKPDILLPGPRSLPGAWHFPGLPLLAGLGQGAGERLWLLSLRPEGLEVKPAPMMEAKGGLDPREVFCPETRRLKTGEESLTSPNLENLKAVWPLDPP
Method in brief: as §1

ETS2 = molecular target: T8, ETS2 (Homo sapiens, UniProt P15036 1-469); settings: protein: recombinant; tags: N-terminal GST; dsDNA, one strand shown
T8 sequence: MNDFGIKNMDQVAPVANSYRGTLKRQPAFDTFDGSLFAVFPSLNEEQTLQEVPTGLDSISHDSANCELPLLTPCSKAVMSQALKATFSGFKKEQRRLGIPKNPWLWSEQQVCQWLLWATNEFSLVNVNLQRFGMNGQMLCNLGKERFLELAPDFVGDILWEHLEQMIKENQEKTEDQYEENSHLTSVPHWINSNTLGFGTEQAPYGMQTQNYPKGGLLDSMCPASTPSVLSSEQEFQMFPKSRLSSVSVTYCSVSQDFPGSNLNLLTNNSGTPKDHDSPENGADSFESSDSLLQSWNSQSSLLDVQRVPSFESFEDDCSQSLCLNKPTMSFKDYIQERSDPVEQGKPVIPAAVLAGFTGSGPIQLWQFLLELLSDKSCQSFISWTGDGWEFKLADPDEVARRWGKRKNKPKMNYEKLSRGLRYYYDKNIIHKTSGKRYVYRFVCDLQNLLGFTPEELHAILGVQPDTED
Method in brief: as §1

SPDEF = molecular target: T9, SPDEF (Homo sapiens, UniProt O95238 1-335); settings: protein: recombinant; tags: N-terminal GST; dsDNA, one strand shown
T9 sequence: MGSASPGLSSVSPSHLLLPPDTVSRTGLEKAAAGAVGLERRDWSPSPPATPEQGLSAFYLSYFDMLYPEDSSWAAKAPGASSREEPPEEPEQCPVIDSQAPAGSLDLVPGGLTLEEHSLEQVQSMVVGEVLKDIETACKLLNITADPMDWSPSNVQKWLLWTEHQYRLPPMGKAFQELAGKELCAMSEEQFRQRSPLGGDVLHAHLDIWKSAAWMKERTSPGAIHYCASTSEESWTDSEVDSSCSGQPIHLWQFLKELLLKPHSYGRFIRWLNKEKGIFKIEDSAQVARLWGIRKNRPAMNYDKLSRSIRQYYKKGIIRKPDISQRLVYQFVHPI
Method in brief: as §1

ETV7 = molecular target: T10, ETV7 (Homo sapiens, UniProt Q9Y603 1-341); settings: protein: recombinant; tags: N-terminal GST; dsDNA, one strand shown
T10 sequence: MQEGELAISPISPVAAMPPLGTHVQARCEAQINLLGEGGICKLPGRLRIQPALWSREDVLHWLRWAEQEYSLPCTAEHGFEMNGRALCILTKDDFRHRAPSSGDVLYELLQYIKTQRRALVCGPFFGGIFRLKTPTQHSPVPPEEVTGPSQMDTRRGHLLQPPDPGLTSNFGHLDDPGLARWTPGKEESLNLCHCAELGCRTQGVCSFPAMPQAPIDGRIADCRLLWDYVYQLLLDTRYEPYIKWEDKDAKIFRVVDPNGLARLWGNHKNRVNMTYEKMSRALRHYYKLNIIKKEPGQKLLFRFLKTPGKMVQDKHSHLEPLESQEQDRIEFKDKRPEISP
Method in brief: as §1

ELF5 = molecular target: T11, ELF5 (Homo sapiens, UniProt Q9UKW6-2 1-255); settings: protein: recombinant; tags: N-terminal GST; dsDNA, one strand shown
T11 sequence: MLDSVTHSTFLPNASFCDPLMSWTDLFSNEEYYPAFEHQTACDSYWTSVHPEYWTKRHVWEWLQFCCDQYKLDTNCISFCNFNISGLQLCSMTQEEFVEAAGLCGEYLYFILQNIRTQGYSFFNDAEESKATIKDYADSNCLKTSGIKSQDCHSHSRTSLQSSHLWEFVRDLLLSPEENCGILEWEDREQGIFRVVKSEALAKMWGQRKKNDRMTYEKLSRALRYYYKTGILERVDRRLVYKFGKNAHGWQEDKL
Method in brief: as §1

ETV3 = molecular target: T12, ETV3 (Homo sapiens, UniProt P41162-2 1-143); settings: protein: recombinant; tags: N-terminal GST; dsDNA, one strand shown
T12 sequence: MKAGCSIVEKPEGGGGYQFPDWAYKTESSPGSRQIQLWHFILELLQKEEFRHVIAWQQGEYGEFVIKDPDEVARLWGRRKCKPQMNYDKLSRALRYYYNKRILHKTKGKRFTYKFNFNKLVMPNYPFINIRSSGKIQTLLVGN
Method in brief: as §1

ETV6 = ETV6 (Homo sapiens, UniProt P41212 1-452); settings: protein: recombinant; tags: N-terminal GST; dsDNA, one strand shown
Sequence of ETV6 (P41212 whole entry): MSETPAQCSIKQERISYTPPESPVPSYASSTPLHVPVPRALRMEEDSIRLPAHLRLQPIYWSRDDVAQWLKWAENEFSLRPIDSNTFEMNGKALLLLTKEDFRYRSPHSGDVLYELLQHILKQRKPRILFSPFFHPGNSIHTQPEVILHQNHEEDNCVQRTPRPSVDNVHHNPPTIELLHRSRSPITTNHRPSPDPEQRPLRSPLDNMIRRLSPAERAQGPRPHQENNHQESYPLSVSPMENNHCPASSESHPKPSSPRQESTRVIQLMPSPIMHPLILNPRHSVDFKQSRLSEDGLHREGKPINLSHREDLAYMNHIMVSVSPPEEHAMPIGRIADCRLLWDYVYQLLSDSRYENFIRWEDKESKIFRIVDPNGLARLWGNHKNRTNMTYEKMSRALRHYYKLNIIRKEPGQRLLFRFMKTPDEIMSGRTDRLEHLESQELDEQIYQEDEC
Method in brief: as §1

## CATTTG
FEV
  binding signal: 1.21 fold enrichment (6-mer frequency, TF over GST control)
ETV5
  binding signal: 1.24 fold enrichment (6-mer frequency, TF over GST control)
HSF1
  binding signal: 1.13 fold enrichment (6-mer frequency, TF over GST control)
SPIC
  binding signal: 1.15 fold enrichment (6-mer frequency, TF over GST control)
ELF4
  binding signal: 1.26 fold enrichment (6-mer frequency, TF over GST control)
ELK4
  binding signal: 1.26 fold enrichment (6-mer frequency, TF over GST control)
ETV2
  binding signal: 1.29 fold enrichment (6-mer frequency, TF over GST control)
ELF3
  binding signal: 1.49 fold enrichment (6-mer frequency, TF over GST control)
CRX
  binding signal: 1.07 fold enrichment (6-mer frequency, TF over GST control)
ETV1
  binding signal: 1.32 fold enrichment (6-mer frequency, TF over GST control)
ERF
  binding signal: 1.4 fold enrichment (6-mer frequency, TF over GST control)
ETV3L
  binding signal: 1.25 fold enrichment (6-mer frequency, TF over GST control)
ETS2
  binding signal: 1.31 fold enrichment (6-mer frequency, TF over GST control)
SPDEF
  binding signal: 1.25 fold enrichment (6-mer frequency, TF over GST control)
ETV7
  binding signal: 1.3 fold enrichment (6-mer frequency, TF over GST control)
ELF5
  binding signal: 1.18 fold enrichment (6-mer frequency, TF over GST control)
ETV3
  binding signal: 1.25 fold enrichment (6-mer frequency, TF over GST control)
ETV6
  binding signal: 1.21 fold enrichment (6-mer frequency, TF over GST control)

From paper PMC7862700, “An all-to-all approach to the identification of sequence-specific readers for epigenetic DNA modifications on cytosine”
